# Reference: the supplement of paper PMC5940239
# Legend:
# [1] = test system: Madurella mycetomatis MM55; experiment: percent growth relative to solvent control; higher = less inhibition, active = 20 or less; conditions: 100 µM; 7 days
# [2] = test system: Madurella mycetomatis MM55; conditions: 7 days
# [3] = test system: Madurella mycetomatis MM55; experiment: IC90; higher = less potent; conditions: 7 days
smiles,measurement,setting,value
Nc1ccc2ncnc(Nc3ccc(OCc4cccc(F)c4)c(Cl)c3)c2c1,percent growth,[1],92.1% (inactive)
CC(C)(C)OC(=O)N1CCN(c2nccc(-c3ccc(-c4ccc(Cl)cc4)s3)n2)CC1,percent growth,[1],103% (inactive)
O=C(Nc1nnc(-c2ccc(Cl)cc2)o1)c1cccc(C(F)(F)F)c1,IC50,[2],10.6 µM
same,IC90,[3],39.2 µM
same,percent growth,[1],3.76% (active)
CN(C)c1cc(NC(=O)Nc2ccccc2)c2ccccc2n1,IC50,[2],14.2 µM
same,IC90,[3],59.1 µM
same,percent growth,[1],8.07% (active)
O=C(COc1cccc(F)c1)Nc1nc(-c2ccccn2)cs1,IC50,[2],8.85 µM
same,IC90,[3],16.1 µM
same,percent growth,[1],0.599% (active)
O=C(CN1CCOCC1)Nc1ccc2ncnc(Nc3ccc(OCc4cccc(F)c4)c(Cl)c3)c2c1,percent growth,[1],79.4% (inactive)
CN1CCN(c2nccc3[nH]c(-c4cccc(F)c4)cc23)CC1,IC50,[2],50.5 µM
same,IC90,[3],93 µM
same,percent growth,[1],3.26% (active)
O=C([C@@H](c1ccc(Cl)cc1)c1cccnc1)N1CCN(c2ccc(C(F)(F)F)cc2)CC1,IC50,[2],1.35 µM
same,IC90,[3],3.4 µM
same,percent growth,[1],4.17% (active)
O=C(Nc1nc(-c2ccccn2)cs1)C1CC1c1ccccc1F (centres undefined),percent growth,[1],46.7% (inactive)
Cc1ccc(-c2nc(CN(Cc3ccccn3)C(C)C)cs2)o1,IC50,[2],53.9 µM
same,IC90,[3],90 µM
same,percent growth,[1],0.31% (active)
COc1ccc(-c2nnc3ccc(-c4cccc(C(C)C)c4)cn23)cc1OC,IC50,[2],40.6 µM
same,IC90,[3],86.2 µM
same,percent growth,[1],2.59% (active)
CCCn1c(NC(=O)c2ccc3ccccc3n2)nc2ccccc21,IC50,[2],3.7 µM
same,IC90,[3],9.85 µM
same,percent growth,[1],-3.5% (active)
c1ccc(-c2[nH]c3ccccc3c2C(c2ccccn2)N2CCCC2)cc1 (centres undefined),IC50,[2],34.8 µM
same,IC90,[3],94.6 µM
same,percent growth,[1],5.96% (active)
CC(C)(C)OC(=O)N1CCC(Cn2nc(-c3cnc4ccccc4c3)c3c(N)ncnc32)CC1,percent growth,[1],99.2% (inactive)
COc1cccc(-c2cc3c(Nc4cccnc4)nccc3[nH]2)c1,IC50,[2],51.8 µM
same,IC90,[3],92.5 µM
same,percent growth,[1],2.45% (active)
COc1cccc(-n2nnnc2S(=O)(=O)Cc2ccccc2)c1,IC50,[2],45.7 µM
same,IC90,[3],90 µM
same,percent growth,[1],1.14% (active)
O=C(C1CCN(c2cc(-n3cccc3)ncn2)CC1)N1CCc2ccccc2C1,IC50,[2],62.1 µM
same,IC90,[3],91.5 µM
same,percent growth,[1],3.17% (active)
CCCNC(=O)N1CCC2(CC1)CC(=O)c1cc(C)ccc1O2,percent growth,[1],102% (inactive)
c1coc(CNc2nc(N3CCCCC3)nc3ccccc23)c1,IC50,[2],10.2 µM
same,IC90,[3],15.5 µM
same,percent growth,[1],1.16% (active)
Cc1[nH]c2cc(F)cc(F)c2c(=O)c1-c1ccc(Oc2ccc(OC(F)(F)F)cc2)cc1,percent growth,[1],95.7% (inactive)
CCOc1ccc(OCC(=O)Nc2cc(C)cc(C)c2)cc1,percent growth,[1],89.4% (inactive)
CCC(=O)Nc1ccccc1C(=O)Nc1ccccn1,percent growth,[1],62.5% (inactive)
Cc1ccc(S(=O)(=O)N2CCN(C(=O)c3cc(-c4ccccc4)[nH]n3)CC2)cc1,percent growth,[1],146% (inactive)
CCOc1ccccc1C(=O)Nc1cccc(-c2nc3ncccn3c2C)c1,percent growth,[1],97.2% (inactive)
Nc1ccc(C(=O)Nc2ccc(-c3nc4ccccc4o3)cc2)cc1,percent growth,[1],100% (inactive)
CC(C(=O)Nc1ccc2oc(-c3ccncc3)nc2c1)c1ccccc1 (centres undefined),percent growth,[1],77% (inactive)
CC1CCCN(C(=O)C(C)Nc2cc(Cl)ccc2N2CCOCC2)C1 (centres undefined),percent growth,[1],53.8% (inactive)
Cc1ccc(Oc2ccc(NC(=O)CNc3ccccc3N3CCCC3=O)cc2)cc1,percent growth,[1],107% (inactive)
CCc1nc2ccccc2n1CC(O)COc1cc(C)ccc1Cl (centres undefined),percent growth,[1],93.7% (inactive)
COC(=O)c1c(NC(=O)c2cc3ccccc3oc2=O)sc2c1CCN(Cc1ccccc1)C2,percent growth,[1],111% (inactive)
Cc1cc2ccccc2n1CC(=O)N1CC(C(=O)N2CCCCC2)Oc2ccccc21 (centres undefined),percent growth,[1],82.1% (inactive)
CS(=O)(=O)c1cccc(-c2cnc3[nH]cc(-c4ccc(CCC(=O)O)cc4)c3c2)c1,percent growth,[1],95.9% (inactive)
COc1cc(C2=NCCN2)ccc1-n1cc(-c2cccc(C3=NCCN3)c2)nn1,percent growth,[1],166% (inactive)
O=C(Nc1ccccc1-c1nc2c(C(=O)O)cccc2o1)c1ccccc1,percent growth,[1],94% (inactive)
Cc1ccc(S(=O)(=O)n2cc(-c3ccnc(N)c3)c3cc(Br)cnc32)cc1,percent growth,[1],25.4% (inactive)
Nc1ncnc2c1ncn2C[C@@H](O)[C@@H](O)C(=O)O,percent growth,[1],134% (inactive)
FC(F)(F)c1cccc(-c2nc3c(NCc4ccncc4)nccc3[nH]2)c1,percent growth,[1],72.4% (inactive)
Nc1cccnc1Nc1ccc(Cl)cc1,percent growth,[1],80.6% (inactive)
Cc1cc(Cl)c(S(=O)(=O)N2CCCC2)cc1OCC(=O)NC1CCCCC1,percent growth,[1],104% (inactive)
CC1(COc2ccc(N3CCC(Oc4ccc(OC(F)(F)F)cc4)CC3)cc2)Cn2cc([N+](=O)[O-])nc2O1 (centres undefined),percent growth,[1],111% (inactive)
Cc1nn2c(=O)c3c([nH]c2c1-c1ccc(Cl)cc1)CCCC3,percent growth,[1],89.2% (inactive)
Cc1ccc(-c2cc(C(=O)Nc3cccnc3)c3cc(Br)ccc3n2)cc1,percent growth,[1],90.5% (inactive)
NCCC(O)C(=O)N[C@@H]1C[C@H](N)[C@@H](OC2O[C@H](CN)[C@@H](O)[C@H](O)[C@H]2O)[C@H](O)C1OC1O[C@H](CO)[C@@H](O)[C@H](N)[C@H]1O (some centres undefined),percent growth,[1],102% (inactive)
CC[C@H](CO)NCCN[C@H](CC)CO,percent growth,[1],139% (inactive)
NS(=O)(=O)c1cccc(-c2ccc3ncc(N4CCOCC4)nc3c2)c1,percent growth,[1],106% (inactive)
Cc1cccc(NC(=O)c2cc(S(=O)(=O)N(C)c3ccc(F)cc3)ccc2Cl)n1,percent growth,[1],70% (inactive)
CC(C)C(C(=O)Nc1ccc(S(=O)(=O)N(C)C)cc1)c1ccc(Cl)cc1 (centres undefined),percent growth,[1],121% (inactive)
N#Cc1ccc(-c2cnc(N)c(-c3ccc(C(N)=O)cc3)n2)cc1,percent growth,[1],64.5% (inactive)
COc1ccc(Cn2cnc3c(-c4ccco4)nc(Cl)nc32)cc1,percent growth,[1],82.7% (inactive)
CC1COC2(CCN(c3nc(=O)c4cc(C(F)(F)F)cc([N+](=O)[O-])c4s3)CC2)O1 (centres undefined),percent growth,[1],79.4% (inactive)
CS(=O)(=O)N1CCC(CCn2nc(Cc3cccc4ccccc34)c3c(N)ncnc32)CC1,percent growth,[1],81.9% (inactive)
O=C(NCCc1ccn(-c2ccccc2)n1)C1CCCCC1,percent growth,[1],49.1% (inactive)
N#Cc1nc(-c2ccccc2F)oc1NCCc1ccccc1,percent growth,[1],56.7% (inactive)
NS(=O)(=O)c1cncc(-c2ccc3nccc(-c4cn[nH]c4)c3n2)c1,percent growth,[1],143% (inactive)
CC(=O)N1CCc2cc3nc(C)cc(C)c3cc21,percent growth,[1],84.2% (inactive)
COc1cccc(OCC(=O)c2ccc(Br)cc2)c1,percent growth,[1],81.3% (inactive)
COc1ccc2nc(C)cc(OCC(=O)NCc3ccccc3)c2c1,percent growth,[1],83.4% (inactive)
COc1ccc(N(CCc2cccc(C)n2)C(=O)C2CCCCC2)cc1,percent growth,[1],28% (inactive)
